Data as given in PubChem BioAssay (EPA / NIEHS).
Where “and” joins values, the source holds several entries; their conditions need not be identical. Equal values may be shown once. Results filed as inconclusive are left out. Calls of active or inactive are those of the source. How the source made its calls: active means hit-call score of the fitted dose curve at least 0.9, where 1 is the maximum; inconclusive means response in the unintended direction; inactive means score below 0.9.

The molecules below were run against Cytochrome P450 3A4 (Homo sapiens) (UniProt P08684) (assay: NVS_ADME_hCYP3A4: NovaScreen (NVS) CYP450-related Enzyme Activity (ADME) Assay for human CYP3A4 (AID 2283110)).
Cytochrome P450 3A4 (Homo sapiens), sequence (P08684 whole entry, looked up): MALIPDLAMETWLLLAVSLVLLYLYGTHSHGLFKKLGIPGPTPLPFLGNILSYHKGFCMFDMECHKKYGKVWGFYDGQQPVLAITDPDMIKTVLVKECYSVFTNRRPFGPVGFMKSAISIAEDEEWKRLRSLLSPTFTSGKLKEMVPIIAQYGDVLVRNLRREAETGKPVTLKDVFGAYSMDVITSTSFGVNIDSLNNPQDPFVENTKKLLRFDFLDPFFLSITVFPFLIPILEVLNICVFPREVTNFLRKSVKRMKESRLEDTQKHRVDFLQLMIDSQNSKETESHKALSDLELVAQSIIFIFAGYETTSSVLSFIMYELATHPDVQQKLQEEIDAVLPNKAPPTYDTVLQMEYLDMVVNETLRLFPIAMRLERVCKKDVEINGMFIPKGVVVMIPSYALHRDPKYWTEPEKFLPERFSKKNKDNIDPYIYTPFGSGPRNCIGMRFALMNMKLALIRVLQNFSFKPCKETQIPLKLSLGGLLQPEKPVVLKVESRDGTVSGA
Summary of the method: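 Cell-free recombinant enzyme expressed in insect cells; fluorescent substrate turnover read after 0.33 h, acetonitrile as negative control. Primary screen in duplicate at 10 uM, actives then tested in concentration series.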
For `Oc1ccc(Cl)cc1Cc1ccccc1`, the outcome was “inactive”.
With `O=S(=O)(O)C(F)(F)C(F)(F)C(F)(F)C(F)(F)C(F)(F)C(F)(F)C(F)(F)C(F)(F)F` the outcome was “inactive”.
For `CC(C)(C)C(O)/C(=C\c1ccc(Cl)cc1Cl)n1cncn1` (stereo unspecified), the AC50 was 1.2 µM (active).
In the case of `CC(C)(C)C(O)C(Oc1ccc(Cl)cc1)n1cncn1` (stereo unspecified), the outcome is reported as “inactive”.
With `N#Cc1c(Cl)c(Cl)c(Cl)c(C#N)c1Cl` the AC50 was 0.302 µM (active).
In the case of `[2H]C1([2H])[n+]2ccccc2-c2cccc[n+]2C1([2H])[2H]`, the AC50 is reported as 2.25 µM (active).

The molecules below were run against Cytochrome P450 2C19 (Homo sapiens) (UniProt P33261) (assay: NVS_ADME_hCYP2C19: NovaScreen (NVS) CYP450-related Enzyme Activity (ADME) Assay for human CYP2C19 (AID 2283113);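 on AC50: potency for inhibition seen as loss of fluorescent signal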).
Summary of the method: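 Recombinant insect-cell-expressed enzyme, fluorescent substrate, 1 h after chemical addition, fluorescence intensity. Baseline = acetonitrile vehicle; activity scored as signal loss. Primary HTS single concentration 10 uM, duplicate; actives retested in concentration series.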
With `CN1CSC(=S)N(C)C1` the AC50 was 10 µM (active).
In the case of `O=C1c2ccccc2C(=O)N1SC(Cl)(Cl)Cl`, the outcome is reported as “inactive”.
In the case of `CCOC1Oc2ccc(OS(C)(=O)=O)cc2C1(C)C` (stereo unspecified), the AC50 is reported as 3.56 µM (active).
In the case of `CNC(=O)CSP(=S)(OC)OC`, the AC50 is reported as 2.73 µM (active).
For `C[C@H]1[C@H](c2ccc(Cl)cc2)SC(=O)N1C(=O)NC1CCCCC1`, the AC50 was 7.38 µM (active).
For `COc1nn(CSP(=S)(OC)OC)c(=O)s1`, the AC50 was 0.124 µM (active).
In the case of `Oc1ccc(Cl)cc1Cc1ccccc1`, the AC50 is reported as 3.27 µM (active) [middle of 7 runs].
For `O=S(=O)(O)C(F)(F)C(F)(F)C(F)(F)C(F)(F)C(F)(F)C(F)(F)C(F)(F)C(F)(F)F`, the AC50 was 5.18 µM (active) [middle of 5 runs].
For `CCCN(CCOc1c(Cl)cc(Cl)cc1Cl)C(=O)n1ccnc1`, the AC50 was 0.0245 µM (active).
For `O=C(O)CCCOc1ccc(Cl)cc1Cl`, the AC50 was 12.1 µM (active).
In the case of `COC(=O)c1ccccc1S(=O)(=O)NC(=O)Nc1nc(C)nc(OC)n1`, the AC50 is reported as 5 µM (active).
For `CCOCN(C(=O)CCl)c1c(C)cccc1CC`, the AC50 was 5.09 µM (active).
With `CC[C@H](C)[C@H]1O[C@]2(C=C[C@@H]1C)C[C@@H]1C[C@@H](C/C=C(\C)[C@@H](O[C@H]3C[C@H](OC)[C@@H](O[C@H]4C[C@H](OC)[C@@H](O)[C@H](C)O4)[C@H](C)O3)[C@@H](C)/C=C/C=C3\CO[C@@H]4[C@H](O)C(C)=C[C@@H](C(=O)O1)[C@]34O)O2` (tested in a mixture with another compound) the AC50 was 6.36 µM (active).
For `O=C(O)COc1ccc(Cl)cc1Cl`, the AC50 was 10 µM (active).
In the case of `COP(=S)(OC)Oc1ccc(SC)c(C)c1`, the AC50 is reported as 2.45 µM (active).
With `COP(=S)(OC)Oc1ccc([N+](=O)[O-])cc1` the AC50 was 0.25 µM (active).
In the case of `CC(C)(C)C(O)/C(=C\c1ccc(Cl)cc1Cl)n1cncn1` (stereo unspecified), the AC50 is reported as 0.00727 µM (active).
In the case of `O=S1OCC2C(CO1)C1(Cl)C(Cl)=C(Cl)C2(Cl)C1(Cl)Cl` (stereo unspecified), the AC50 is reported as 1.64 µM (active).
`Cc1[nH]c(=O)n(C(C)(C)C)c(=O)c1Cl` was tested, and the AC50 was 6.8 µM (active).
In the case of `CC(C)(C)C(O)C(Oc1ccc(Cl)cc1)n1cncn1` (stereo unspecified), the AC50 is reported as 1.29 µM (active) and 1.71 µM (active) and 1.18 µM (active).
For `N#Cc1c(Cl)c(Cl)c(Cl)c(C#N)c1Cl`, the outcome was “inactive”.
For `CCC(C)(NC(=O)c1cc(Cl)c(C)c(Cl)c1)C(=O)CCl` (stereo unspecified), the outcome was “inactive”.
With `CC1(C)C(C=C(Cl)Cl)C1C(=O)OC(C#N)c1ccc(F)c(Oc2ccccc2)c1` (stereo unspecified) the AC50 was 13.5 µM (active).
For `CC(C)N(C(=O)COc1nnc(C(F)(F)F)s1)c1ccc(F)cc1`, the AC50 was 1.05 µM (active).
`CCN(CC)C(=O)SCc1ccc(Cl)cc1` was tested, and the AC50 was 10 µM (active).
